High-throughput results from PubChem BioAssay.
The list is not random: actives were taken first. Their share in the collection is about 12%.
HCV inh: HCV inhibition; Huh7.5.1 HCVcc-Cre infection, luciferase reporter, 44 h; Potency, µM (series often up to 41.8 µM), inactives show at the highest dose activity change, negative = inhibition, actives largely listed as inhibitors; 340,000 compounds, 3.4% hits; note: % is set by controls: 0 for no effect and ±100 for the full control effect
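Infectious HCV cell culture screen: compound-treated cells (1,000/well, pre-plated 4 h) are infected with HCVcc-Cre at roughly 0.5 moi and grown 44 h. Infection is quantified by luciferase signal after 15 min substrate incubation at room temperature.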
SARS PLpro yeast: inhibitors of SARS-CoV papain-like protease in yeast. Potency, µM (series often up to 32.9 µM), inactives show at the top dose activity, positive = growth rescue, hits mostly activators. S. cerevisiae expressing SARS-CoV PLpro, growth rescue. 330,000 compounds, 0.19% hits; calls by dose curve; note: 0% is about no effect; nearly all actives have a fitted effect of over 55% in size
Pf growth 48h: P. falciparum growth inhibition at 48 hours (one generation). P. falciparum luciferase growth in erythrocytes, 48 h. Potency, µM (top dose mostly 28.7 µM), for inactives: at the top dose activity change, negative = inhibition, hits mostly inhibitors. 310,000 compounds, 5.9% hits. AID 504832; note: % is set by controls: 0 for no effect and ±100 for the full control effect
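Luciferase-expressing P. falciparum in infected erythrocytes (2% hematocrit, 0.1% parasitemia final) in RPMI 1640/0.5% Albumax were exposed to compound for 48 hours at 37 C, 5% CO2; growth read as luminescence.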
NS1 inh: influenza NS1 inhibition; Potency, µM (titrated, usually from 46.1 µM), for the others: at the top dose activity, positive = more growth; 270,000 compounds, 0.4% hits; AID 2326; calls by dose curve; note: actives are rising curves; nearly all actives have a fitted effect of over 50% in size
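Recovery from NS1-induced slow growth read by OD600 in budding yeast switched to galactose assay medium (pH 6.0, -URA) at 1:100 dilution. Compound 23 nl per well; the matching strain lacking NS1 serves as control.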
Pf growth 96h: inhibits malaria parasite growth, 96 h. P. falciparum luciferase reporter growth, 96 h. Potency, µM (top dose mostly 28.7 µM), inactives show top-dose activity change, negative = inhibition, hits mostly inhibitors. 320,000 compounds, 6.9% hits; note: % is set by controls: 0 for no effect and ±100 for the full control effect
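Delayed-death screen, second-generation endpoint: infected erythrocytes, 2% hematocrit, 0.05% parasitemia final; 96 hours at 37 C, 5% CO2; luciferase detection reagent; luminescence decrease equals reduced growth.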
AMA1-RON2 inh: inhibitors of Plasmodium falciparum AMA1-RON2 interaction. AlphaScreen AMA1-biotinylated RON2 peptide binding. Potency, µM (series often up to 58.2 µM), inactives show top-dose activity change, negative = inhibition, most hits filed as inhibitors. 360,000 compounds, 0.2% hits;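 note: 0% = vehicle wells and -100% = peptide control; nearly all actives have a fitted effect of over 45% in size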
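AMA1 (3D7) with his tag at 25 nM final met compounds first, then biotinylated RON2 peptide at 25 nM; detection used donor plus acceptor beads, 10 µg/mL apiece, read by AlphaScreen after 30 min at room temperature.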
* hit, by the source's call; ? = inconclusive; . = no result shown; [ ] = remark or other dose. Unless noted, calls come from the whole dose curve; as a rule, active = well fitted curve in the direction sought with a large enough effect; inconclusive = small, poorly fitted or top-dose-only effect, or another doubt; inactive = no such curve, though single readings can be large; an effect the other way counts as inactive or inconclusive. Potency is the fitted concentration of half-maximal effect.

SMILES	HCV inh	SARS PLpro yeast	Pf growth 48h	NS1 inh	Pf growth 96h	AMA1-RON2 inh
O=C(CN1C(=O)NC2(CCCCCCC2)C1=O)Nc1cccc(Br)c1	?	-1.9%	.	.	.	1.7%
COc1cc(C(=O)Nc2ccc(S(=O)(=O)N3CCCCC3C)cc2)cc(OC)c1OC (configuration not stated)	12.6µM*	-0.1%	8.28µM*	-59.3%	?	-9.4%
CCS(=O)(=O)c1nc2ccccc2n1CC(=O)N1CCCCC1	0.7%	9.3%	-8.6%	5.8%	10.4µM*	12.5%
CC(=O)NCC(=O)N(C)C(C(=O)Nc1ccc2c(c1)OCCO2)c1ccc(C)cc1 (configuration not stated)	15.6%	-5.8%	-3.0%	.	4.8%	-17.1%
Cc1cc(OCC(=O)OCC(=O)Nc2ccc(Cl)cn2)ccc1Cl	18.8%	1.8%	5.1%	.	42.6%	-5.4%
O=S(=O)(Nc1cccc2cccnc12)c1ccc(S(=O)(=O)N2CCCC2)cc1	2.82µM*	10.3%	10.4µM*	-13.1%	?	97.0%
CC(C)C(C(=O)NC1CCCC1)N1CCN(c2ncccc2C#N)CC1 (configuration not stated)	.	.	.	.	.	3.8%
CC(=O)c1ccc(C(=O)N(C)C2CCCN(Cc3ccccc3F)C2)s1 (configuration not stated)	5.4%	?	-9.8%	5.8%	-18.0%	-8.8%
CCc1cc2c(SCc3nc4sc(C(C)=O)c(C)c4c(=O)[nH]3)ncnc2s1	?	0.6%	?	4.4%	?	45.8%
CNC(=O)CCn1nc(-c2ccccc2)c2ccccc2c1=O	2.4%	-1.6%	27.4%	4.6%	14.7µM*	-15.1%
COc1cc2ncnc(NCc3cccs3)c2cc1OC	-16.2%	0.9%	?	-0.5%	-23.9%	-1.3%
Cc1onc(-c2ccccc2)c1C(=O)Nc1nnc(CC(C)C)s1	7.0%	1.3%	11.5%	-1.3%	-1.0%	2.3%
CCOC(=O)C(Sc1ncnc2c1sc1nc(N3CCOCC3)c3c(c12)CCCC3)c1ccccc1 (configuration not stated)	.	3.4%	1.65µM*	12.9%	?	.
Cc1oc(-c2ccc(Cl)cc2)nc1CS(=O)CC(=O)NC1CCCCCC1 (configuration not stated)	?	-4.0%	14.4%	15.4%	9.28µM*	-0.8%
CCN(CC)CCOc1ccc(C(O)(Cc2ccc(Cl)cc2)c2ccc(C)cc2)cc1 (configuration not stated)	.	.	13.5µM*	.	9.53µM*	.
CN1c2ccccc2Sc2cc(N)ccc21	-2.6%	-31.0%	?	-124.6%	-15.2%	?
COc1ccc(C(=O)NCC(c2ccco2)N2CCCC2)cc1S(=O)(=O)N1CCCCC1C (configuration not stated)	-6.9%	3.9%	?	.	5.22µM*	6.5%
COc1ccc(C(=O)N[C@H](C(=O)NC2CCCCC2)C(C)C)cc1	21.7%	4.0%	.	.	.	1.3%
CCn1c(SCC(=O)c2cc(C)ccc2C)nc2cc(S(=O)(=O)N3CCOCC3)ccc21	?	16.0%	?	8.6%	7.38µM*	-7.7%
COc1ccc(NS(=O)(=O)c2ccc3c(c2)CCN3C(=O)CCC(=O)O)cc1OC	25.5%	-0.5%	-20.3%[0.00184 µM]	1.4%	39.1%	0.0%
CCn1c(SCC(=O)Nc2ccc(C)cc2)nc2sc3c(c2c1=O)CCN(C)C3	?	0.6%	3.7µM*	10.4%	0.37µM*	-14.8%
COc1cc(C(=O)N[C@H](C(=O)NC(C)C23CC4CC(CC(C4)C2)C3)C(C)C)cc(OC)c1OC (some centres not stated)	11.2%	3.8%	.	3.2%	?	-4.8%
CC(C)(C)OC(=O)CNC(=O)c1[nH]cnc1C(=O)NC1CCN(C(=O)OC(C)(C)C)CC1	-2.7%	4.6%	?	13.5%	?	50.4%
CC1CC(C)CN(S(=O)(=O)c2ccc(C(=O)N3CCN(c4ccccc4)CC3)cc2)C1 (configuration not stated)	10µM*	0.6%	?	-46.4%	?	-0.6%
CCOC(=O)c1c(S(=O)(=O)NCC(=O)Nc2ccc(OC)cc2)c(C)n(C)c1C	12.7%	-1.8%	15.3%	-3.8%	2.3%	-9.8%
SMILES	HCV inh	SARS PLpro yeast	Pf growth 48h	NS1 inh	Pf growth 96h	AMA1-RON2 inh
COc1ccc(S(=O)(=O)N2CCN(CCCOc3ccc(F)cc3)CC2)cc1OC	11.2µM*	14.2%	?	-6.2%	4.65µM*	10.0%
CCN(C(=O)CN1CCOCC1)c1c(N)n(Cc2ccccc2)c(=O)[nH]c1=O	17.0%	0.7%	39.0%	1.6%	2.8%	13.6%
Cc1ccccc1CC1(CO)CCCN(C(=O)CCN2CCCO2)C1 (configuration not stated)	18.0%	-3.6%	4.7%	7.7%	2.62µM*	-6.8%
Cc1ccccc1-n1cnc2c(sc3nc(N4CCOCC4)c4c(c32)CCCC4)c1=O	17.8µM*	0.7%	10.4µM*	10.7%	?	?
CC(C)N1CCc2c(sc(NC(=O)c3ccc4ccccc4c3)c2C(N)=O)C1	8.91µM*	0.5%	10.4µM*	-6.6%	9.28µM*	6.9%
CCc1ccc(S(=O)(=O)N2CCN(C(=O)c3cccnc3)CC2)cc1	5.7%	-0.6%	9.5%	-0.1%	-15.7%	-0.5%
CC1(C)CC2CC(C)(CN2C(=O)CN2C(=O)c3ccccc3C2=O)C1 (configuration not stated)	15.6%	-1.0%	8.2%	-0.7%	.	18.0%
O=C1CN(C(=O)c2cc3ccccc3oc2=O)C(c2ccc(F)cc2)c2cc(Br)ccc2N1 (configuration not stated)	-5.5%	-2.2%	26.2%	29.8%	-3.8%	13.3%
COc1ccc([C@]2(C(C)C)ON(c3ccccc3C(F)(F)F)C2=O)cc1	?	3.1%	1.04µM*	.	2.08µM*	22.9%
COc1ccc(OC)c(C(c2nnnn2CC2CCCO2)N2CCN(C3CCCC3)CC2)c1 (configuration not stated)	15.8%	3.98µM*	?	-2.8%	0.1%	6.6%
Cn1c(=O)c(=O)n(C)c2cc(S(=O)(=O)N3CCCC3C(=O)NCc3cccnc3)ccc21 (configuration not stated)	1.7%	0.7%	6.9%	6.5%	2.3%	18.8%
CC(C)Cc1nc(N2CCN(C(=O)c3ccccc3)CC2)c(C#N)c2c1CCC2	11.2µM*	3.8%	?	6.6%	?	3.7%
Cc1ccc(C)c(S(=O)(=O)Nc2nc(C)c(C(=O)Nc3ccccc3)s2)c1	7.7%	17.3%	?	-1.2%	0.657µM*	-6.4%
O=C(NCCCN1CCN(CCCNC(=O)c2cccc(Cl)c2)CC1)c1cccc(Cl)c1	?	-1.8%	?	-4.6%	11.7µM*	13.8%
CCOCCSc1n[nH]c(=O)n1CCc1ccccc1	14.5%	-0.4%	31.8%	0.5%	0.8%	27.2%
CC1=CC(=C(c2ccc(N)cc2)c2ccc(N)cc2)C=CC1=N	.	.	2.39µM*	.	1.07µM*	.
